High-throughput results as filed in PubChem BioAssay.
This is a sample that favours compounds with a hit; in the whole collection about 2.8% have one here.
IP6K1 inhibitor = IP6K1 kinase inhibition; IP6K1 kinase, ADP-Glo luminescence, 2 h; stronger effect = lower value; activity change, % (series mostly up to about 58 µM); hit rate 0.81% among 140,000; in the data active means activity change below about -25%; further: on the % scale 0 is the no-effect control and ±100 the full control effect
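ADP-Glo luminescence measures ADP made by human IP6K1 during a 2 h RT reaction with ATP/IP6 (mix at 1.3 mM/130 uM); top library doses 57.5 and 19.1 uM final.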
KDM5B inh = inhibitors of human KDM5B histone demethylase; KDM5B demethylase, FDH-coupled NADH fluorescence (FDH is formaldehyde dehydrogenase); Potency, µM (doses to about 57.7 µM), usual class: inhibitors; hit rate 2.6% among 220,000; further: potency means the concentration at half of the fitted maximal effect; 0% is about no effect; nearly all actives have a fitted effect of over 70% in size
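Inhibition is measured as reduced NADH fluorescence generation from FDH coupling to formaldehyde release. Truncated KDM5BΔAP at 200 nM final acts on H3K4me3 peptide (12.5 µM in substrate mix) in pH 7.5 HEPES buffer with Tween-20, 30 min, room temperature.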
SNCA expr inh = inhibitors of alpha-synuclein (SNCA) gene expression | HEK-293 SNCA-luciferase knock-in, luminescence, 24 h | Potency, µM (series often up to 57.2 µM), for the others: at the highest dose activity change, negative = inhibition, most hits filed as inhibitors | hit rate 0.17% among 140,000;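 further: potency means the concentration at half of the fitted maximal effect; plate controls were DMSO cells for no effect and cell-free wells for full effect; nearly all actives have a fitted effect of over 45% in size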
HEK293 viab = cell viability loss counter-screen. HEK-293-SNCA-luc viability, GF-AFC fluorescence, 24 h. Potency, µM (top dose mostly 57.1 µM), without a hit: at the top dose activity change, negative = cytotoxicity, usual class: cytotoxic. hit rate 0.12% among 150,000. AID 1671193;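 further: potency means the concentration at half of the fitted maximal effect; 0% = DMSO-treated cells and -100% = medium-only wells without cells; nearly all actives have a fitted effect of over 30% in size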
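HEK-293-SNCA-luc cells (1500/well) plated 24 h, then exposed 24 h to a dilution series; GF-AFC added 30 min at 37C, fluorescence 405/540 nm; normalised to medium-only and DMSO wells, Hill fit.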
An asterisk follows results filed as active; i = inactive; ? = inconclusive; / = not tested or not shown; [ ] = remark or other dose. Unless noted, the call rests on the fitted dose curve; in most records, active means well fitted curve in the direction sought with a large enough effect; inconclusive means small, poorly fitted or top-dose-only effect, or another doubt; inactive means no such curve, though single readings can be large; an effect the other way counts as inactive or inconclusive.

SMILES | IP6K1 inhibitor | KDM5B inh | SNCA expr inh | HEK293 viab
CCn1c(SCC(=O)Nc2cccc(C(F)(F)F)c2)nc2c(c1=O)SCC2 | / | i | / | /
COc1ccc(CN2CC[C@H](c3nnc(-c4ccncc4)o3)C2)cc1 | 1 | i | -14%[87.6 µM] | 6%[87.6 µM]
COc1ccc(CC(C#N)C(=O)Nc2cccc(C)c2C)cc1 (configuration not stated) | / | i | / | /
CN(C)C(=O)CNC(=O)c1cccc(-c2ccc(C(F)(F)F)cc2)c1 | -4 | / | ? | 1%[12.5 µM]
Cc1nn(-c2ccccc2)c2c1C(C(C)C)N(C1CCCN(C(=O)c3ccc(Cl)nc3)C1)C2=O (configuration not stated) | 3 | / | / | /
COc1ccc2c(c1)CCN=C2C[C@H]1CN(C(=O)CC(C)(C)C)CC[C@H]1CC(=O)O | 17 | 28µM* | 22%[87.6 µM] | 11%[87.6 µM]
CCC(C)NC(=O)c1ccc(-c2cccc(C#N)c2)o1 (configuration not stated) | 13 | 25µM* | 35% | -9%
O=c1cc(-c2cccnc2)oc2c(NCc3ccc(F)cc3)nccc12 | 71 | i | 28%[87.6 µM] | 11%[87.6 µM]
Cc1noc(-c2cccs2)c1C(=O)NCCC(c1ccccc1)c1ccccc1 | -20 | 35µM* | -21% | -2%
Cc1cc(CNC(=O)c2cc(-c3cccnc3)cc3c2OCCN3C)no1 | -24 | ? | -8%[87.6 µM] | -12%[87.6 µM]
O=C(O)Cn1ccc2cc(OCCc3cccc(-c4ccc(Cl)cc4)c3)cnc21 | -8 | 35µM* | ? | 7%[87.6 µM]
NCCO[C@H]1C[C@@H](O)C12CCN(Cc1ccc(OC(F)F)cc1)CC2 | -1 | i | ? | -5%
COCCN1Cc2ccc(NCc3ccccc3)nc2C(C)(C(=O)Nc2cccnc2)C1 (configuration not stated) | 3 | 32µM* | 1%[87.6 µM] | 4%[87.6 µM]
O=C(NCc1ccc(Cl)cc1)c1ccnc2[nH]ccc12 | 4 | 28µM* | 24%[87.6 µM] | 0%[87.6 µM]
CC(NC(=O)c1ccc(-c2ccc(N3CCCCCC3)nc2)cc1)c1cccnc1 (configuration not stated) | -2 | i | ? | ?
CN1C[C@@H](NC(=O)c2ccccn2)C[C@H]1c1nc(-c2ccc3ccccc3c2)no1 | -13 | ? | 83%[87.6 µM] | -9%[87.6 µM]
O=C(NCCNc1cccnc1)C1CCC(=O)N(Cc2ccc(Cl)cc2)C1 (configuration not stated) | -14 | 11µM* | 4% | -12%
CNC(=O)c1cccc2c(C)nnn12 | -4 | 32µM* | -7%[87.6 µM] | 7%[87.6 µM]
c1coc(-c2ccnc3nc(C4CCC4)nn23)c1 | 11 | 28µM* | 29% | 9%
COC(=O)[C@@H]1Cc2c([nH]c3ccccc23)[C@H]2C[C@@H](NCCO)C[C@@H](c3ccc(F)cc3)N21 | -9 | ? | -6% | -8%
CC(C)NC(=O)N[C@H]1C[C@H]2C(=O)NC[C@@H](CCC(=O)N3CCN(c4ccccc4)CC3)N2C1 | 6 | ? | 26% | 0%
COc1ccc(C(=O)N[C@H]2CO[C@H]3[C@@H]2OC[C@@H]3n2nnnc2Oc2ccc3c(c2)OCO3)cc1 | 7 | 35µM* | ? | -21%
Cc1cc(C)cc(NC(=O)CCC(=O)N2Cc3ccccc3Oc3ncccc32)c1 | -7 | i | -17% | -7%
CC(=O)c1ccc(NC(=O)N[C@H]2CO[C@H]3[C@@H]2OC[C@@H]3n2nnnc2Oc2cccc(N(C)C)c2)cc1 | -24 | i | 28% | -7%
CCOC(=O)c1c(COc2cccnc2[N+](=O)[O-])nc2ccccc2c1C | / | i | / | /
SMILES | IP6K1 inhibitor | KDM5B inh | SNCA expr inh | HEK293 viab
COc1ccccc1-c1nc(C(=O)NCc2ccc(F)cc2)n2ccccc12 | -18 | 79µM* | 18% | -1%
CN1CCC(NC(=O)C2(C)CCc3cnc(N4CCOCC4)nc32)CC1 (configuration not stated) | 9 | 35µM* | ? | 13%[87.6 µM]
Cc1ccc(-c2cc(C(=O)O)c3cccc(C)c3n2)s1 | / | i | / | /
Cc1nn(CC(=O)NCc2ccc(Cl)cc2)c(=O)c2cc3sccc3n12 | -9 | i | 4% | 7%
COc1cccc(C(=O)NCc2nnc3ccc(-c4ccc(C)cc4)nn23)c1OC | -20 | 14µM* | -15% | -18%
CC(=O)N1C[C@@H]2CCCN3CCC[C@@H]([C@H]23)[C@H]1CCCC(=O)N(C)C | 1 | 20µM* | -2% | 0%
CCC1CCCCN1CCNC(=O)CCc1cc2ccccc2[nH]c1=O (configuration not stated) | -4 | ? | -5% | -1%
O=C(N[C@H](c1cccs1)C1CC(O)C1)c1ccc(N2CCOCC2)cc1 (some centres not stated) | 12 | i | -5% | -5%
CN(C)CCN(C)[C@H]1[C@H](O)C[C@@H]2CC(C)(C)OC[C@]21O | 15 | / | 1%[25.6 µM] | 5%[23.9 µM]
Cn1nc(C2CCNC2)c2c(C(=O)NCC(F)(F)F)cc(C3CC3)nc21 (configuration not stated) | 15 | ? | 3% | 10%
O=C1CC2(CCN(C(=O)c3ccccn3)CC2)Oc2ccccc21 | 5 | 32µM* | -3%[87.6 µM] | 0%[87.6 µM]
CC(C)NC[C@H]1COCc2nc3cc(C(F)(F)F)ccc3n21 | -9 | i | 9%[87.6 µM] | 4%[87.6 µM]
CCNC(=O)N1CCc2c(sc3ncnc(NCC)c23)C1 | 4 | 32µM* | -17% | -2%
Cc1ccccc1NC(=O)N1CCc2c(c3cc(F)ccc3n2C)C1 | -10 | 28µM* | -6% | 4%
CN(C)CCNC(=O)C1(C)CN(Cc2ccccc2)Cc2ccc(Nc3ccccc3)nc21 (configuration not stated) | 4 | i | ? | -14%
CCCNC(=O)C(C)(C)Oc1nn(Cc2ccccc2)c2ccc(COC)cc12 | -8 | 32µM* | 10%[87.6 µM] | -3%[87.6 µM]
COCCNc1ncccc1-c1noc([C@@H]2CCCN2Cc2ccc(C(=O)O)cc2)n1 | 11 | 35µM* | 15%[87.6 µM] | 2%[87.6 µM]
CCc1noc(-c2ccn3c(CNC(=O)c4cc(F)ccc4Cl)nnc3c2)n1 | 7 | 28µM* | 3% | -6%
COc1cccc(-c2nc(-c3c(C)noc3C)cc3cc(C)oc23)c1 | 15 | 35µM* | 29%[87.6 µM] | 3%[87.6 µM]
Cc1noc(C)c1-c1nc(N2CCN(C)CC2)c2ccccc2n1 | / | / | 7% | -23%
O=C(NCc1cccc(F)c1)c1ccc(N2CC3CC(C2)[C@H]2CCCC(=O)N2C3)nc1 (some centres not stated) | 33 | i | 3% | -5%
O=c1cc(N2CCOCC2)oc2c(N3CCN(c4ccccn4)CC3)nccc12 | -21 | i | 6%[87.6 µM] | -1%[87.6 µM]
CC(=O)N1CCN(C(=O)c2cnc(N)nc2-c2ccccc2)CC(O)C1 (configuration not stated) | 5 | 25µM* | -19% | 5%
O=C([C@H]1CCCN1C(=O)Cc1ccccn1)N1CCC(N2CCOC2=O)CC1 | -1 | / | 21% | 3%
C[C@@]1(O)CCN(Cc2ccc3c4c(cccc24)C(=O)OC3)C[C@@H]1O | 5 | 28µM* | 1% | -1%
